Several values for one entry are separate records, joined by “and”; a condition that tells them apart may be missing. Equal entries are not always repeated. About 2,000 (36%) of roughly 5,500 compounds were called active. Roughly 18% stayed inconclusive and do not appear here. Rule as the data show it: active = normalized growth mostly below about 0.91 (no sharp cut-off); inconclusive = no clear call, values can overlap the other calls; inactive = mostly above about 0.92. The list shows a part of the results.
Assay: chemical genetic growth profiling, strain panel (AID 1159580);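 also: tested at 20 µM; growth read once vehicle control cultures reached saturation at 30 °C; 1 = growth at the plate median or of vehicle wells; lower values mean less growth of the strain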
Settings: S. cerevisiae deletion strains, growth OD

Measured: normalized growth

NC(=O)c1ccc[n+]([C@@H]2O[C@H](COP(=O)([O-])OP(=O)(O)OC[C@H]3O[C@@H](n4cnc5c(N)ncnc54)[C@H](O)[C@@H]3O)[C@@H](O)[C@H]2O)c1
inactive: locus YAL013W, strain DEP1, hits give low values 0.974 | locus YAL021C, strain ccr4, hits give low values 1.05 | locus YAL026C, strain drs2, hits give low values 1.04 | locus YAL030W, strain snc1, hits give low values 1.02 | locus YBL061C, strain skt5, hits give low values 1.03 | locus YBR009C, strain hhf1, hits give low values 1.05 | locus YBR021W, strain FUR4, hits give low values 0.996 | locus YBR023C, strain chs3, hits give low values 1.03 | locus YBR171W, strain sec66, hits give low values 1.06 | locus YBR229C, strain ROT2, hits give low values 0.949 | locus YBR231C, strain swc5, hits give low values 1.03 | locus YBR279W, strain paf1, hits give low values 1.02 | locus YCL011C, strain gbp2, hits give low values 1.04 | locus YCL016C, strain dcc1, hits give low values 1.04 | locus YCL029C, strain bik1, hits give low values 0.99 | locus YCL061C, strain MRC1, hits give low values 1.03 | locus YCL069W, strain vba3, hits give low values 1.03 | locus YCR088W, strain abp1, hits give low values 1.03 | locus YDL005C, strain med2, hits give low values 1.02 | locus YDL035C, strain GPR1, hits give low values 0.986 | locus YDL040C, strain nat1, hits give low values 1.03 | locus YDL074C, strain BRE1, hits give low values 1.03 | locus YDL101C, strain DUN1, hits give low values 0.987 | locus YDL134C, strain PPH21, hits give low values 0.978 | locus YDL185W, strain tfp1, hits give low values 0.994 | locus YDL192W, strain arf1, hits give low values 0.99 | locus YDR001C, strain nth1, hits give low values 1.02 | locus YDR069C, strain doa4, hits give low values 1.02 | locus YDR101C, strain arx1, hits give low values 1.01 | locus YDR137W, strain rgp1, hits give low values 1.07 | locus YDR150W, strain NUM1, hits give low values 0.965 | locus YDR159W, strain sac3, hits give low values 0.949 | locus YDR162C, strain NBP2, hits give low values 0.973 | locus YDR195W, strain ref2 1.08 | locus YDR297W, strain sur2, hits give low values 1.04 | locus YDR318W, strain mcm21, hits give low values 1.02 | locus YDR334W, strain swr1, hits give low values 1.02 | locus YDR335W, strain msn5, hits give low values 1.05 | locus YDR388W, hits give low values 0.99 | locus YDR392W, strain spt3, hits give low values 1.08 | locus YDR502C, strain sam2, hits give low values 0.992 | locus YEL003W, strain gim4, hits give low values 1.02 | locus YEL037C, strain rad23, hits give low values 1.03 | locus YEL061C, strain CIN8 (second series), hits give low values 1.02 | locus YEL061C, strain CIN8, hits give low values 0.981 | locus YER015W, strain faa2, hits give low values 1.04 | locus YER016W, strain bim1, hits give low values 1.04 | locus YER110C, hits give low values 0.973 | locus YER111C, strain swi4, hits give low values 1.03 | locus YER155C, strain BEM2 (second series), hits give low values 1.06 | locus YER155C, strain BEM2, hits give low values 0.99 | locus YER167W, strain BCK2, hits give low values 0.987 | locus YFR010W, strain ubp6, hits give low values 1.05 | locus YGL078C, strain dbp3, hits give low values 0.998 | locus YGL086W, strain mad1, hits give low values 0.992 | locus YGL167C, strain pmr1, hits give low values 1.04 | locus YGL173C, strain kem1, hits give low values 1.04 | locus YGL227W, strain vid30, hits give low values 1.03 | locus YGL240W, strain doc1, hits give low values 1.02 | locus YGL248W, strain PDE1, hits give low values 0.977 | locus YGL253W, strain hxk2, hits give low values 1.04 | locus YGR078C, strain PAC10, hits give low values 1.02 | locus YGR135W, strain pre9, hits give low values 1 | locus YGR229C, strain SMI1, hits give low values 1.02 | locus YGR252W, strain gcn5, hits give low values 0.913 | locus YHR013C, strain ard1, hits give low values 1.08 | locus YHR027C, strain rpn1, hits give low values 1.03 | locus YHR030C, strain SLT2, hits give low values 0.981 and 0.987 | locus YHR079C, strain IRE1 (second series), hits give low values 1 | locus YHR079C, strain IRE1, hits give low values 0.962 | locus YHR094C, strain hxt1, hits give low values 0.993 | locus YHR129C, strain ARP1, hits give low values 0.996 | locus YHR142W, strain chs7, hits give low values 1.09 | locus YHR200W, strain rpn10, hits give low values 0.994 | locus YIL066C, strain RNR3, hits give low values 0.982 | locus YIL073C, strain SPO22, hits give low values 0.985 | locus YIL125W, strain kgd1, hits give low values 0.986 | locus YIR030C, strain dcg1, hits give low values 0.988 | locus YJL092W, strain hpr5, hits give low values 1.02 | locus YJL095W, strain BCK1 (second series), hits give low values 1.02 | locus YJL095W, strain BCK1, hits give low values 1.03 and 0.983 | locus YJL115W, strain asf1, hits give low values 1.03 | locus YJL129C, strain trk1, hits give low values 1.06 | locus YJL134W, strain LCB3, hits give low values 0.977 | locus YJL154C, strain vps35, hits give low values 1.02 | locus YJL164C, strain tpk1, hits give low values 1.05 | locus YJL166W, strain qcr8, hits give low values 1.03 | locus YJL168C, strain set2, hits give low values 0.995 | locus YJL187C, strain SWE1 (second series), hits give low values 0.987 | locus YJR043C, strain POL32, hits give low values 1.02 | locus YJR066W, strain TOR1, hits give low values 0.943

— PubChem BioAssay AID1159580 (chemical genetic matrix, 2015)
